Source: the supplement of paper PMC7366291
Counter-ions that a name gives are not always drawn. ± gives the standard deviation of the averaged measurements.

Tested on: Danio rerio Tg(wt1b:EGFP) embryo, pronephros
Test: glomerular width (mean of left and right), fold change vs DMSO control; higher = wider glomerulus
Settings: 25 µM; exposure: 24-48 hpf
Procedure, shortened: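 Features are reported as fold changes against the mean of same-day DMSO-treated embryos. Before that, values more than 2 SD away from the feature mean were excluded. The embryos, dechorionated Tg(wt1b:EGFP) zebrafish, had been exposed from 24 to 48 hpf at 28.5°C to 25 μM compound in 0.5% DMSO in HEPES-buffered E3 with 0.003% PTU, and distances and angles came from 16 manually set points on maximum projections of dorsal pronephros images in Fiji.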

Row | Structure (SMILES) | glomerular width
1 | CC(=O)NCCCS(=O)(=O)O [Acamprosate calcium] | 1.02 ± 0.022
2 | CC(C)NNC(=O)c1ccncc1 [Iproniazide phosphate] | 1.03 ± 0.024
3 | C=C1C(=O)O[C@H]2[C@H]1CC/C(C)=C/CC[C@@]1(C)O[C@@H]21 [Parthenolide] | 0.8373 ± 0.0079
4 | CN(C)CC/C=C1\c2ccccc2CSc2ccccc21 [Dosulepin hydrochloride] | 0.981 ± 0.048
5 | Nc1ccc(O)c(C(=O)O)c1 [Mesalamine] | 0.956 ± 0.032
6 | O=C(Oc1cccc2cccnc12)c1ccccc1 [Benzoxiquine] | 0.56 ± 0.11
7 | CCC(=O)O[C@@H](O[P@](=O)(CCCCc1ccccc1)CC(=O)N1C[C@H](C2CCCCC2)C[C@H]1C(=O)O)C(C)C [Fosinopril] | 1.01 ± 0.023
8 | C[C@]12CC[C@@H]3c4ccc(O)cc4CC[C@H]3[C@@H]1CC[C@@H]2O [Estradiol-17 beta] | 0.812 ± 0.069
9 | C#C[C@]1(O)CC[C@H]2[C@@H]3CCC4=Cc5oncc5C[C@]4(C)[C@H]3CC[C@@]21C [Danazol] | 0.592 ± 0.0074
10 | CC(NCCC(c1ccccc1)c1ccccc1)c1ccccc1 (stereo not given) [Fendiline hydrochloride] | 0.995 ± 0.018
11 | NC(Cc1cc(I)c(Oc2cc(I)c(O)c(I)c2)c(I)c1)C(=O)O (stereo not given) [Thyroxine (L)] | 1.07 ± 0.046
12 | CC(C)NC[C@H](O)COc1cccc2ccccc12 [(S)-propranolol hydrochloride] | 1.03 ± 0.017
13 | OC(CCN1CCCC1)(c1ccccc1)C1CCCCC1 (stereo not given) [Procyclidine hydrochloride] | 1.1 ± 0.013
14 | c1cnc(N2CCN(Cc3ccc4c(c3)OCO4)CC2)nc1 [Piribedil hydrochloride] | 0.962 ± 0.028
15 | NS(=O)(=O)c1cc(C(=O)O)cc(N2CCCC2)c1Oc1ccccc1 [Piretanide] | 1.02 ± 0.048
16 | C[C@@H]1C[C@H]2[C@@H]3CCC4=CC(=O)C=C[C@]4(C)[C@@]3(Cl)[C@@H](O)C[C@]2(C)[C@@]1(OC(=O)c1ccco1)C(=O)CCl [Mometasone furoate] | 1.26 ± 0.082
17 | Nc1c(Br)cc(Br)cc1CN[C@H]1CC[C@H](O)CC1 [Ambroxol hydrochloride] | 0.969 ± 0.036
18 | O=C(c1ccc(F)cc1)C1CCN(CCn2c(=O)[nH]c3ccccc3c2=O)CC1 [Ketanserin tartrate hydrate] | 0.939 ± 0.021

Row | Structure (SMILES) | glomerular width
19 | CCN(CC)CCCC(C)Nc1c2ccc(Cl)cc2nc2ccc(OC)cc12 (stereo not given) [Quinacrine dihydrochloride hydrate] | 1.01 ± 0.016
20 | CC(=O)NS(=O)(=O)c1ccc(N)cc1 [Sulfacetamide sodic hydrate] | 1.05 ± 0.057
21 | CC(C)NCC(O)c1ccc(O)c(O)c1 (single isomer, unassigned; (+)) [(+)-Isoproterenol (+)-bitartrate salt] | 1.03 ± 0.023
22 | Clc1ccc(C(Cn2ccnc2)OCc2ccsc2Cl)c(Cl)c1 (stereo not given) [Tioconazole] | 0.965 ± 0.013
23 | CCCCC(C)(O)C/C=C/[C@H]1[C@H](O)CC(=O)[C@@H]1CCCCCCC(=O)OC (mixture of isomers) [Misoprostol] | 0.959 ± 0.024
24 | CC(=O)/N=c1/sc(S(N)(=O)=O)nn1C [Methazolamide] | 1.14 ± 0.06
25 | Cc1cccc(C)c1NC(=O)CN1CCN(CCCC(c2ccc(F)cc2)c2ccc(F)cc2)CC1 [Lidoflazine] | 0.667 ± 0.014
26 | C[C@@H]1CN(c2c(F)c(N)c3c(=O)c(C(=O)O)cn(C4CC4)c3c2F)C[C@H](C)N1 [Sparfloxacin] | 0.92 ± 0.019
27 | Nc1nc(CC(=O)Nc2ccc(CCNC[C@H](O)c3ccccc3)cc2)cs1 [Mirabegron] | 1.04 ± 0.067
28 | CCN(CC)CCOC(=O)c1ccc(N)cc1 [Procaine hydrochloride] | 1.057 ± 0.0024
29 | O=C(COc1ccc(Cl)cc1)N1CCN(Cc2ccc3c(c2)OCO3)CC1 [Fipexide hydrochloride] | 0.86 ± 0.031
30 | Cc1cn([C@H]2C=C[C@@H](CO)O2)c(=O)[nH]c1=O [Stavudine] | 0.874 ± 0.0014
31 | CCN(CC)C(=O)/C(C#N)=C/c1cc(O)c(O)c([N+](=O)[O-])c1 [Entacapone] | 0.938 ± 0.17
32 | CC(C)(Oc1ccc(CCNC(=O)c2ccc(Cl)cc2)cc1)C(=O)O [Bezafibrate] | 0.988 ± 0.072
33 | C#CCN(C)CCCOc1ccc(Cl)cc1Cl [Clorgyline hydrochloride] | 1.05 ± 0.029
34 | Cc1[nH]cnc1CN1CCc2c(c3ccccc3n2C)C1=O [Alosetron hydrochloride] | 1.027 ± 0.0085
35 | O=C(NCC1CCCCN1)c1cc(OCC(F)(F)F)ccc1OCC(F)(F)F (stereo not given) [Flecainide acetate] | 1.03 ± 0.022
